Measured values taken from PubChem BioAssay.
The source made the active and inactive calls.

Experiments:
Albumin (Bos taurus) = Albumin (Bos taurus) (UniProt P02769); assay: bovine serum albumin binders on microarray, profiling panel, artefact control for SMM control protein annotation, biochemical, small-molecule microarray, Alexa647 label, 635/667 nm fluorescence (AID 1118); settings: BSA-A647 binding, fluorescence 635 nm, higher = more signal;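 further: score merges 667 nm emission intensity and signal-to-noise per printed compound spot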
Chain of Albumin (Bos taurus) (P02769 whole entry, looked up): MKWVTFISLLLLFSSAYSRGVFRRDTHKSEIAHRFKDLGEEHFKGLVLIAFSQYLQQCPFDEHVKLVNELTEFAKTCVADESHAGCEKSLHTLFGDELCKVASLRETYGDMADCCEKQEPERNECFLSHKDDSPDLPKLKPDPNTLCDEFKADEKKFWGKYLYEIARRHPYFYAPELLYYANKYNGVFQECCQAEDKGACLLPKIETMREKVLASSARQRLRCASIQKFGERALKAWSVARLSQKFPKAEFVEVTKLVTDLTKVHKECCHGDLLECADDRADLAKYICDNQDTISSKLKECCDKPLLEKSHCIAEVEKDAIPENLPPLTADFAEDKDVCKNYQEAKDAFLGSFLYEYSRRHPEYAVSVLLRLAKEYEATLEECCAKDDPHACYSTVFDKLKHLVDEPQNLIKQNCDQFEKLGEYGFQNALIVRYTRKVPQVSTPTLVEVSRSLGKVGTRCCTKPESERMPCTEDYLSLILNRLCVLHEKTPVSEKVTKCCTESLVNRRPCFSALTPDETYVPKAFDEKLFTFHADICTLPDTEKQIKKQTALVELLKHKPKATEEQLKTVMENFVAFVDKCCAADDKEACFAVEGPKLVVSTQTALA

[1] = small-molecule microarray binders of probe aXIP, primary screen, biochemical, NeuroSMM set, 635/667 nm fluorescence (AID 1119); settings: higher = more signal, called active from +8 up or from −8 down;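 further: probe is the protein aXip251-270 applied at 1 µg/mL to compound-printed slides; binding of probe to printed compounds measured as 667 nm fluorescence plus signal to noise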
[2] = small-molecule binders of probe aNOTCH3, primary screen, biochemical, small-molecule microarray, 635/667 nm fluorescence (AID 1120); settings: higher = more signal;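 further: probe is a biotin-tagged antibody raised against NOTCH3 rather than NOTCH3 protein; score merges spot fluorescence near 667 nm with spot signal to noise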
[3] = small-molecule binders of probe aNOTCH2, primary screen, biochemical, small-molecule microarray, 635/667 nm fluorescence (AID 1121); settings: higher = more signal;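 further: score merges feature fluorescence read at 667 nm with its signal to noise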
[4] = molecular target: Carbonic anhydrase 2 (Homo sapiens) (UniProt P00918); assay: CAII small-molecule binders, profiling panel, biochemical, small-molecule microarray, Alexa647-labelled CAII (AID 1122); settings: CAII-A647 binding fluorescence, higher = more signal
[5] = COS7 lysate on small-molecule microarray, probe aHis, 635 nm (AID 1123); settings: COS7 cell lysate, fluorescence, higher = more signal;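 further: z-score combines 667nm fluorescence intensity with signal-to-noise per printed compound spot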
[6] = compound binding in COS7 lysate, probe aLAP1, primary screen, cell lysate, small-molecule microarray (AID 1124); settings: probe aLAP1, fluorescence, higher = more signal;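 further: lysate comes from COS7 cells expressing LAP1 and is applied at 0.3 µg/mL; score merges spot fluorescence near 667 nm with signal-to-noise over triplicate slides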
Sam68 (KHDRBS1) = assay: Sam68 small-molecule binders, primary screen, biochemical, small-molecule microarray, 635 nm fluorescence (AID 1125); settings: small-molecule microarray binding, higher = more signal;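 further: score merges 667 nm channel intensity with signal to noise over triplicate slides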
[7] = system: Chordin-like protein 2 (CHRDL2); assay: CHRDL2 small-molecule binders, primary screen, biochemical, small-molecule microarray, 635 nm fluorescence (AID 1126); settings: small-molecule microarray binding, fluorescence 635 nm; higher = more signal;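 further: printed compound slides probed with Chrdl2 protein at 4 µg/mL for 1 h at 4 C; score merges 667 nm emission intensity with signal to noise over three replicate slides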
[8] = molecular target: Concanavalin-A (Canavalia ensiformis) (UniProt P02866); assay: ConA small-molecule binders, primary screen, artefact control for SMM control protein annotation, biochemical, small-molecule microarray, Alexa647 label, 635 nm (AID 1127); settings: ConA-A647 binding fluorescence, higher = more signal;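 further: z combines 667 nm emission intensity with signal-to-noise across three replicate slides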
Chain of Concanavalin-A (Canavalia ensiformis) (P02866 whole entry, looked up): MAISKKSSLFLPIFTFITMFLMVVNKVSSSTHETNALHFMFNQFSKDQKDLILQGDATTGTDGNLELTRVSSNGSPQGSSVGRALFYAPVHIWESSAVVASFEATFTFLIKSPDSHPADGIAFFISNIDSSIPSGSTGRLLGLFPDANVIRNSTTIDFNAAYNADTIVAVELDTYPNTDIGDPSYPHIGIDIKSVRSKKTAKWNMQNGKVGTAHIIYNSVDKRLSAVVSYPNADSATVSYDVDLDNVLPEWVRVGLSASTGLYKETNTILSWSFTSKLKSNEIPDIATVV

[9] = anti-His antibody binders, primary screen, artefact control for SMM control protein annotation, biochemical, small-molecule microarray, 635 nm fluorescence (AID 1128); settings: anti-His Alexa647 antibody binding, higher = more signal;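 further: score merges feature fluorescence with signal-to-noise for each printed compound spot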
[10] = system: Human papillomavirus type 1a E7 protein (residues 1-88); assay: HPV1a E7 small-molecule binders, primary screen, biochemical, small-molecule microarray, residues 1-88, 635 nm (AID 1129); settings: small-molecule microarray binding, fluorescence 635 nm; higher = more signal
[11] = molecular target: Focal adhesion kinase 1 (Homo sapiens) (UniProt Q05397); assay: small-molecule microarray binders of FAK, primary screen, biochemical, 635/667 nm fluorescence, BSA, DTT (AID 1130); settings: PTK2 binding, 635 nm fluorescence, higher = more signal;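 further: composite of spot emission at 667 nm and signal to noise over triplicate slides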
Chain of Focal adhesion kinase 1 (Homo sapiens) (Q05397 whole entry, looked up): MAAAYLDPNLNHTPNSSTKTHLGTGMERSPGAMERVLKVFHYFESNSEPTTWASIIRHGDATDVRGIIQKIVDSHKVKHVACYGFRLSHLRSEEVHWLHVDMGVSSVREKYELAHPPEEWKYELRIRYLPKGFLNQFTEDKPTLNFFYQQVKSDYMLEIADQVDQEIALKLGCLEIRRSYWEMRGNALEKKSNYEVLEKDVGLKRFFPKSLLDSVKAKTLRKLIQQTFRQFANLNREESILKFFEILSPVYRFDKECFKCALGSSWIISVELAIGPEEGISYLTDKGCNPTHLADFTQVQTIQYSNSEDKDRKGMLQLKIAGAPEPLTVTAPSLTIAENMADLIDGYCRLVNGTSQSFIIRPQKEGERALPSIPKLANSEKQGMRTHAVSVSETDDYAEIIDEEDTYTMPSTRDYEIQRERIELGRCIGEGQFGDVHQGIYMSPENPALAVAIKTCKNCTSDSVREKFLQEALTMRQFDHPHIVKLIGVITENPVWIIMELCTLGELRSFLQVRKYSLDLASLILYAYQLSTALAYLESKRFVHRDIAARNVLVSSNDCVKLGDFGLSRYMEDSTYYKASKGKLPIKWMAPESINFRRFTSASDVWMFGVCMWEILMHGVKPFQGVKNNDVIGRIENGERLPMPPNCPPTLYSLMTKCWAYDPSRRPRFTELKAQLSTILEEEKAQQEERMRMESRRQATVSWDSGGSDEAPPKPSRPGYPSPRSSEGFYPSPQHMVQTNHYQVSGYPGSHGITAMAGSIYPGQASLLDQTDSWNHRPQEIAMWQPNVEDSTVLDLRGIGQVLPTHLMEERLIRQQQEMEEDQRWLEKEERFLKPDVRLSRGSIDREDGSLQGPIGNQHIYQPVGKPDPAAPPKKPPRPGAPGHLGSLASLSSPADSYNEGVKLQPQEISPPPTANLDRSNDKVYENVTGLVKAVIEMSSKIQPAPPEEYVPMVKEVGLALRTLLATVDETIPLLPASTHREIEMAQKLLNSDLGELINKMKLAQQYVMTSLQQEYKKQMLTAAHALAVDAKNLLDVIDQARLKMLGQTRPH

[12] = system: Fibrinogen (Alexa647-labelled); assay: fibrinogen binders on compound microarrays, profiling panel, artefact control for SMM control-protein annotation, biochemical, small-molecule microarray, 635/667 nm fluorescence (AID 1131); settings: fibrinogen-A647 binding fluorescence, higher = more signal;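 further: z-score merges 667 nm fluorescence with per-spot signal-to-noise over triplicate slides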
[13] = molecular target: Follistatin (Homo sapiens) (UniProt P19883); assay: follistatin binders on small-molecule microarrays, primary screen, biochemical, small-molecule microarray, 635/667 nm fluorescence (AID 1132); settings: FST binding, 635 nm fluorescence, higher = more signal
Chain of Follistatin (Homo sapiens) (P19883 whole entry, looked up): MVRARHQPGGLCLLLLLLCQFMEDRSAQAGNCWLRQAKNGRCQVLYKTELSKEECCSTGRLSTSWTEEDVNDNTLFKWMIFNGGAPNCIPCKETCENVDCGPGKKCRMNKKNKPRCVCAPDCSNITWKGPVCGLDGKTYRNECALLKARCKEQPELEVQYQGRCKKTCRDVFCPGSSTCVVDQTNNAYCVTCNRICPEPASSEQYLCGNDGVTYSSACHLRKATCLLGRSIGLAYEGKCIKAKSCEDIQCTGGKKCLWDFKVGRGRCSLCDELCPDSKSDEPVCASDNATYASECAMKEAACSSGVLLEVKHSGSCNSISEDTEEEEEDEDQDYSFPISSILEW

[14] = molecular target: Fibroblast growth factor 2 (Homo sapiens) (UniProt P09038); assay: FGF2 binders on small-molecule microarrays, primary screen, biochemical, small-molecule microarray, 635/667 nm fluorescence (AID 1133); settings: small-molecule microarray binding, FGF2, fluorescence 635/667; higher = more signal
Chain of Fibroblast growth factor 2 (Homo sapiens) (P09038 whole entry, looked up): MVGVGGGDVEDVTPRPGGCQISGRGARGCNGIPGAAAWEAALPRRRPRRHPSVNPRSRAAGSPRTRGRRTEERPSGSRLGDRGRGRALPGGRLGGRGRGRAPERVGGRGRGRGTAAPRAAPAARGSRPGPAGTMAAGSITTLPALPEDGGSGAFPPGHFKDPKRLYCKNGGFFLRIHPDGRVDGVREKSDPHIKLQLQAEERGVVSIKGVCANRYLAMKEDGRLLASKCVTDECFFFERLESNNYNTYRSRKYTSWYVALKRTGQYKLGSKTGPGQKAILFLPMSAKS

[15] = mitochondrial membrane potential change in A549 cells, profiling panel, cell-based, JC-1 fluorescence, basal, 24 h, 100 nL (AID 1138); settings: higher = more signal;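 further: A549 lung adenocarcinoma cells under basal conditions with no added stimulus; test concentration not given here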
Lefty1 = Lefty1 binders on small-molecule microarrays, primary screen, biochemical, small-molecule microarray, 635/667 nm fluorescence (AID 1139); settings: small-molecule microarray binding, fluorescence 635/667; higher = more signal
[16] = system: wheat germ agglutinin (Triticum aestivum), Alexa647-labelled; assay: wheat germ agglutinin binders on compound microarrays, profiling panel, artefact control for SMM control-protein annotation, biochemical, small-molecule microarray, 635/667 nm fluorescence (AID 1140); settings: WGA-A647 binding, 635 nm fluorescence, higher = more signal;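 further: score merges 667 nm feature emission with signal to noise over triplicate slides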
[17] = molecular target: Luciferin 4-monooxygenase (Photinus pyralis) (UniProt P08659); assay: firefly luciferase enzyme inhibitors, primary screen, biochemical, luminescence, purified enzyme, 2006 set (AID 1141); settings: SteadyGlo luminescence, 30 min, higher = more signal, called active from +8 up or from −8 down;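 further: cell-free assay with purified firefly luciferase at 100 ng per well in PBS; test concentration not given here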
Chain of Luciferin 4-monooxygenase (Photinus pyralis) (P08659 whole entry, looked up): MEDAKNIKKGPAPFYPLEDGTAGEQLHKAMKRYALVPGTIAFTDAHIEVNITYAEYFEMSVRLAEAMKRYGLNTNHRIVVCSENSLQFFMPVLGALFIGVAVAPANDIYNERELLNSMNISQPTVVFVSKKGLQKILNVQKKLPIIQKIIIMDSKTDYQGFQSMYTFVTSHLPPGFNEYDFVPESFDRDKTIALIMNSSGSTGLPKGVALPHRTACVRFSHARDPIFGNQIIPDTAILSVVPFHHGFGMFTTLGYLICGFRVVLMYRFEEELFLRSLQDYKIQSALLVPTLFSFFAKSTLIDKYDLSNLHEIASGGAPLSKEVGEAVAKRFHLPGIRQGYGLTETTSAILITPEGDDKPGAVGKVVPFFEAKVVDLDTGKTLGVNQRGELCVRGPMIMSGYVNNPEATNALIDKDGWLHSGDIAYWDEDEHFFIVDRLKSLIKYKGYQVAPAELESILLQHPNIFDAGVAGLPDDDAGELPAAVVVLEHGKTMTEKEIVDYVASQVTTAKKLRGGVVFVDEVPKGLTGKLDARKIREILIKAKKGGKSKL

Structure (SMILES) | composite z-score (Albumin (Bos taurus)) | composite Z-score [1] | composite z-score [2] | composite z-score [3] | composite z-score [4] | composite z-score [5] | composite z-score [6] | composite z-score (Sam68 (KHDRBS1)) | composite z-score [7] | composite z-score [8] | composite z-score [9] | composite z-score [10] | composite z-score [11] | composite z-score [12] | composite z-score [13] | composite z-score [14] | z-score [15] | composite z-score (Lefty1) | composite z-score [16] | z-score [17]
O=C1C=C[C@@H](O)[C@@H]2[C@@H]3C(=O)N(c4ccc(F)cc4F)C(=O)[C@@H]3CC[C@@H]12 | 0.351 | 0.331 (inactive) | 0.0409 | -0.0772 | -0.0233 | -0.303 | -0.113 | 0.157 | 0.717 | 0.753 | -0.0956 | 0.437 | 0.103 | 0.61 | 0.791 | 0.602 | 0.784 | 0.564 | 0.215 | -1.71 (inactive)
CC(C)CON=C1[C@H]2CCn3c(=O)n(Cc4cc5c(cc4Cl)OCO5)c(=O)n3[C@H]2[C@H](O)[C@@H]2O[C@H]12 | -0.0261 | 0.242 (inactive) | -0.0328 | -0.0718 | 0.0904 | -0.182 | -0.177 | 0.344 | 0.529 | 0.702 | 0.158 | 0.489 | 0.217 | 0.172 | 0.768 | 0.42 | -0.937 | 0.452 | -0.121 | 0.748 (inactive)
CCCCC#C[C@@H]1C=C[C@H](OC(C)=O)[C@@H](COC(C)=O)O1 | 0.678 | 0.299 (inactive) | 0.0758 | -0.0698 | -0.0641 | 0.015 | -0.406 | 0.581 | 0.282 | 0.475 | 0.113 | 0.283 | -0.0443 | 0.88 | 0.248 | 0.316 | -0.79 | 0.487 | 0.219 | -1.41 (inactive)
